Screens (PubChem)
TSHR antag – Antagonists of the Thyroid Stimulating Hormone Receptor: HTS campaign. TSHR-expressing cells, TSH-stimulated cAMP HTRF, 2 h; hits give low values. activity change, negative = inhibition, % at 11.5 µM. 330,000 compounds, 0.2% hits;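 active = activity change below a set negative limit, meaning inhibition stronger than a set level, cut at about -70% in these data; inconclusive = activity change between two set negative limits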
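Read-out is FRET at 665 nm (cryptate excitation 337 nm) from a cryptate-tagged anti-cAMP antibody, competed by cell cAMP against cAMP-d2. Compounds are tested on freshly harvested TSHR cells challenged with 4nM TSH (EC80) for 2 hours at 37 deg C.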
B2AR arrestin – qHTS assay of beta-arrestin-biased ligands of beta2-adrenergic receptor | 330,000 compounds, 0.02% hits | AID 492947, 2010 | beta-arrestin recruitment to beta2AR, cell-based reporter | Potency, µM (highest dose often 46.1 µM), actives largely listed as activators | Beta-2 adrenergic receptor (Homo sapiens), P07550; active = well fitted activation curve with a large enough effect; inconclusive = small, poorly fitted or top-dose-only effect; note: nearly all actives have a fitted effect of over 65% in size
Target sequence (P07550 whole entry, looked up): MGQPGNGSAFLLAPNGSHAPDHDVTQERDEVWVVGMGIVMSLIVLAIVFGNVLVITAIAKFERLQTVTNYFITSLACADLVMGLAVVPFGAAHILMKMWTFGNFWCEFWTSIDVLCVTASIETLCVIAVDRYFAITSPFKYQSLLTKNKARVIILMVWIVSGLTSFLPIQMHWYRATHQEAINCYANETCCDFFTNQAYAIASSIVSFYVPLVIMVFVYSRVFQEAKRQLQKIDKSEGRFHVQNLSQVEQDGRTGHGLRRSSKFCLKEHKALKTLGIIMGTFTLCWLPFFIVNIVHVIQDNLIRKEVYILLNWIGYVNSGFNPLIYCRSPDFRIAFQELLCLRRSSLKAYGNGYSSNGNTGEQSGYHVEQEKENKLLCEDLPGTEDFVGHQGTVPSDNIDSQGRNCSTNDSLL
DRD3 agonist – qHTS of D3 Dopamine Receptor Agonist: qHTS | D(3) dopamine receptor (Homo sapiens), P35462 | D3R DiscoveRx beta-arrestin cells, luminescence, 90 min | max activation, % | 410,000 compounds, 0.58% hits; in the data active = max activation above about 30%
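Agonist-mode cell screen: cells plated at 1500/well and incubated overnight at 37 °C, then exposed to library compounds for 90 min at 37 °C. Detection reagent was added for 30–60 min at room temperature, and luminescence was read.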
D3 antag – qHTS of D3 Dopamine Receptor Antagonist: qHTS | D3R cells, DiscoveRx beta-arrestin luminescence, antagonist mode; hits give low values | max response, negative = inhibition, % | 360,000 compounds, 2.5% hits; in the data active = max response below about -50%; inconclusive = no clear call, values can overlap the other calls
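Cells expressing the human receptor were seeded at 1500 cells/well, incubated overnight at 37 degrees C in 5% CO2, then exposed to library compounds with dopamine controls for 90 minutes at 37 degrees C before luminescent detection.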
Of the large screens only hits and unclear results are named; the others gave an inactive call; ! = not active in a repeat. Compounds with a hit are over-represented: about 2.9% of the library has one in this group of screens.

Clc1cccc(NCc2nnc(SCc3ccc(Cl)cc3Cl)o2)c1	D3 antag -63
CCC(CC)c1nn2c(=O)cc(COc3ccc(NC(=O)c4ccccc4C)cc3)nc2s1	none (no result: TSHR antag, B2AR arrestin, D3 antag)
Cc1ccsc1C(=O)NNC(=O)CCN1CCN(c2ccccc2)CC1	D3 antag inconclusive
C=C(C)C(C)(C#CCN1CCCC1)OC(C)=O (centres undefined)	D3 antag -72
COc1ccc(CNC(=O)c2ccc(CSc3nc4ccncc4n3Cc3ccccc3F)cc2)cc1	none (no result: TSHR antag, B2AR arrestin, D3 antag)
COc1cc(-c2cc(OC)c3c(C)oc(C)c3c(=O)c2)ccc1OC(=O)c1cccc(Cl)c1	none (no result: TSHR antag, B2AR arrestin, D3 antag)
Cc1ccc(OCCOCCN2CCCC2)c(Br)c1	D3 antag inconclusive
CCOC(=O)Cn1c(=O)oc2cc(S(=O)(=O)N3CCN(c4cc(C)ccc4C)CC3)ccc21	none (no result: TSHR antag, B2AR arrestin, D3 antag)
COc1ccc(NC(=O)c2oc3ccccc3c2NC(=O)c2ccco2)c(OC)c1	DRD3 agonist 49
CCOc1ccc(NS(=O)(=O)c2ccc(C(=O)N3CCCCC3)cc2)cc1	none
COc1ccc(NC(=O)CSc2nc3ccccc3n2CC(=O)N2CCCC(C)C2)cc1 (centres undefined)	none (no result: TSHR antag, B2AR arrestin, D3 antag)
Cc1cnc(CN2CCCC(C(=O)c3ccc4c5c(cccc35)CC4)C2)[nH]1 (centres undefined)	D3 antag -53
CC(=O)[C@H]1CC[C@H]2[C@@H]3CC=C4C[C@@H](O)CC[C@]4(C)[C@H]3CC[C@]12C	none
CCCCNc1c(-c2ccc(OC)c(Sc3ccc(OC)cc3)c2)nc2cnccn12	DRD3 agonist 62
OCc1ccc(-c2nn(Cc3ccccc3)c3ccccc23)o1	none
CCOC(=O)C(=O)NCC(c1cccnc1)N1CCN(c2ccccc2)CC1 (centres undefined)	none (no result: TSHR antag, B2AR arrestin, D3 antag)
COc1ccccc1-c1nn2c(=O)cc(CN3CCN(C(=O)/C=C/c4ccccc4)CC3)nc2s1	none (no result: TSHR antag, B2AR arrestin, D3 antag)
Cn1c(SCC(=O)Nc2ccccc2)nc2c([nH]c3ccccc32)c1=O	none
CC(C)c1ccccc1OCCCCCN1CCOCC1	D3 antag -53.7 (no result: TSHR antag, B2AR arrestin)
Cc1cc(NC(=O)c2cccnc2)cc(-c2nc3cc(Cl)ccc3o2)c1O	none (no result: TSHR antag, B2AR arrestin, D3 antag)
COc1cccc(-n2nc(C(N)=O)c(O)cc2=O)c1	none
CC1N=C2c3ccccc3N=C(SCC(=O)NCCc3ccc(Cl)cc3)N2C1=O (centres undefined)	none (no result: TSHR antag, B2AR arrestin, D3 antag)
COc1ccc(Cl)cc1CN1CCN(c2nc(C)cc(C)c2C#N)CC1	none
CC1(C(=O)NC2CCN(Cc3ccccc3)CC2)CCN1Cc1ccc(OC(F)(F)F)cc1 (centres undefined)	D3 antag -65.4 (no result: TSHR antag, B2AR arrestin)
CCCCCCSc1ccc(-c2nc3ccc(C)cn3c2NCCCC)cc1OC	none (no result: TSHR antag, B2AR arrestin)
COc1cc(C(CCN2CCCC(C)C2)c2c(OC)cc(OC)c3c(-c4ccccc4)cc(=O)oc23)cc(OC)c1OC (centres undefined)	D3 antag -51
O=[N+]([O-])c1ccc(O)c(NC(=S)Nc2ccccc2)c1	D3 antag -77.7
CC(=O)C1=C(S(=O)(=O)c2ccc(C)cc2)CS(=O)(=O)C1	D3 antag -67
CCOC(=O)c1[nH]c2ccccc2c1NC(=S)Nc1cccc(C)c1	D3 antag -53
Cc1ccccc1C(=O)NCC(=O)NNC(=O)CCN1CCN(c2ccccc2)CC1	DRD3 agonist 32
CCOc1ccccc1CNC(=O)c1cnc2sc(N3CCCCCC3)nn2c1=O	none (no result: TSHR antag, B2AR arrestin, D3 antag)
O=C(/C=C/c1cccc(Cl)c1Cl)OCC(=O)N1CCOCC1	D3 antag -59
CCCN(CCC)CCNC(=O)C1c2ccccc2C(=O)N(CCOC)C1c1ccc(F)cc1 (centres undefined)	none
C=CCN(CC=C)CCOc1cccc(Oc2ccccc2)c1	D3 antag -50
CCN1CCN(CC(=O)N2N=CCC2c2ccccc2)CC1 (centres undefined)	D3 antag -51
CCOc1ccc2nc(N3CCN(C(=O)c4ccco4)CC3)sc2c1	none (no result: TSHR antag, B2AR arrestin, D3 antag)
O=C(CC(C(=O)c1ccccc1)c1ccccc1)c1ccccc1 (centres undefined)	none (no result: TSHR antag, B2AR arrestin)
Cc1ccc(-n2cc(C(=O)OCc3ccc(Cl)cc3)c3ccccc3c2=O)cc1	none (no result: TSHR antag, B2AR arrestin, D3 antag)
COc1ccc(N=C2C(=O)N3c4c(cccc42)C(C)=CC3(C)C)cc1	D3 antag -50
CCCC(=O)Nc1nnc(CCc2ccccc2)s1	TSHR antag -89
COC(=O)c1ccc(C)c(N(CCO)CCO)c1	DRD3 agonist 36
CCOCC(=O)Nc1c(C(=O)Nc2ccc(OC)cc2OC)oc2ccccc12	DRD3 agonist 73
Cc1ccc(S(=O)(=O)Nc2cc3c(C(=O)OCc4ccccc4)c(C)oc3c3ccccc23)c(C)c1	none (no result: TSHR antag, B2AR arrestin, D3 antag)
Cc1ccc(C(=O)Nc2ccc(-n3c(C)nc4ccccc4c3=O)cc2)cc1[N+](=O)[O-]	none (no result: TSHR antag, B2AR arrestin, D3 antag)
Cc1[nH]c2ccccc2c(=O)c1CN1CCCCCC1	none
Cc1ccc2ccc(S(=O)(=O)n3nc(C)cc3C)cc2c1	D3 antag -60
CN(C)CCOC(=O)C12CC3(C)CC(C)(CC(C)(C3)C1)C2	D3 antag -84
CCOC(=O)c1cc(S(=O)(=O)Nc2c(C)cc(C)cc2C)[nH]n1	none (no result: TSHR antag, B2AR arrestin, D3 antag)
COc1ccc(CNc2nc(NCc3ccc(OC)cc3)c3[nH]cnc3n2)cc1	DRD3 agonist 56
Cc1cccc(NC(=O)CSc2nc3c([nH]c4ccccc43)c(=O)n2C)c1	D3 antag -70
CCOC(=O)c1[nH]c(C)c(CCC(=O)Nc2ccc(C(C)=O)cc2)c1C	none (no result: TSHR antag, B2AR arrestin, D3 antag)
CCN1CCN(C(=O)NC2CCCCC2)CC1	none
O=C(N/N=C\c1cccc(F)c1)c1ccc(Cn2cc(Br)c([N+](=O)[O-])n2)o1	D3 antag -87.0
Cc1oc(-c2ccc(Cl)cc2)nc1CN1CCC(C(=O)N2CCN(Cc3ccccc3)CC2)CC1	D3 antag -77
O=C(N/N=C/c1c[nH]c2ccccc12)c1cc(-c2ccc(-c3ccccc3)cc2)n[nH]1	DRD3 agonist 35
O=[N+]([O-])c1ccc(NNC(=S)Nc2ccccc2)cc1	D3 antag -92.8
CCOC(=O)C1(CCOC)CCN(C/C=C/c2ccccc2OC)CC1	D3 antag -71 (no result: TSHR antag, B2AR arrestin)
OCCNc1ncnc2c1c(-c1ccccc1)c(-c1ccccc1)n2Cc1ccco1	none
C=CCSc1cc(C)nc2c(-c3ccc(Cl)cc3)c(C)nn12	DRD3 agonist 38
